{"source": "PubChem BioAssay (NCI)", "note": "Compounds without any hit were thinned out: in the full panel of roughly 83,000, 20% have a hit.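 Each cell line was grown in a 96-well plate and treated with one concentration of compound for 48 hours. Values below 10 were considered active.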 Calls of active or inactive are those of the source.", "data": [{"system": "TK-10 renal", "assay": "NCI-60 one-dose screen, 48 h (100 = growth as untreated, 0 = no growth, -100 = all killed)", "conditions": "10 µM unless noted", "values": [{"smiles": "O=C1CC(=O)N2CSCN(C(c3ccccc3)c3nc4ncncc4[nH]3)C2=N1", "note": "(stereo unspecified)", "growth": "106% (inactive)"}, {"smiles": "COc1cc(/C=N/NC(=O)c2cn(C3CC3)c3c(OC)c(N4CC5CCCNC5C4)c(F)cc3c2=O)ccc1O", "note": "(stereo unspecified)", "growth": "119% (inactive)"}, {"smiles": "C[C@H](CCC(=O)NCc1ccc(C(=O)Nc2ccccc2N)cc1)[C@H]1CC[C@H]2[C@@H]3[C@@H](O)C[C@@H]4C[C@H](O)CC[C@]4(C)[C@H]3CC[C@]12C", "growth": "54.8% (inactive)"}, {"smiles": "N#Cc1cn(Cc2ccc(Cl)cc2Cl)c(C(=O)c2ccc(Br)cc2)c1N", "growth": "101% (inactive)"}, {"smiles": "CCNC(=O)N1CCc2cc(OC)c(OCCc3ccc(OC)nc3)cc2C1c1ccc(OC)cc1C", "note": "(stereo unspecified)", "growth": "59.9% (inactive)"}, {"smiles": "C=CCn1c(-c2nc3ccc(C(=C(C#N)C#N)c4ccccc4)cc3[nH]2)cc2cc(Br)ccc21", "growth": "94% (inactive)"}, {"smiles": "Cc1ccc(S(=O)(=O)NCCNc2nc(Nc3ccc(N4CCN(C)CC4)cc3)nc3ccsc23)cc1", "growth": "121% (inactive)"}, {"smiles": "COc1cc2nc(Cl)nc(Nc3cccc(C4=Nc5c(N)nc(N)nc5NC(c5ccc(Cl)cc5)C4)c3)c2cc1OC", "note": "(stereo unspecified)", "growth": "115% (inactive)"}]}, {"system": "ACHN renal", "assay": "NCI-60 one-dose screen, 48 h (100 = growth as untreated, 0 = no growth, -100 = all killed)", "conditions": "10 µM unless noted", "values": [{"smiles": "COc1ccc2[nH]cc(-c3csc4nc(-c5ccccc5)cn34)c2c1", "growth": "38.6% (inactive)"}, {"smiles": "COc1cc(Cn2cc3c(c2)-c2onc(CN4CCCC4)c2CC3)cc(OC)c1OC", "growth": "97.5% (inactive)"}, {"smiles": "COC(=O)/C=C/c1c(C2(C)NC(=O)c3ccccc3N2)c(=O)oc2ccc(Cl)cc12", "note": "(stereo unspecified)", "growth": "87.4% (inactive)"}, {"smiles": "Cc1ccc2c(c1)Oc1nc(N)c(C#N)c(N)c1C2Sc1ccc(F)cc1", "note": "(stereo unspecified)", "growth": "-100% (active)"}, {"smiles": "COc1ccc(Cn2cc3c(c2-c2cc(OC)c(OC)c(OC)c2)CCc2c(CN4CCCC4)noc2-3)cc1", "growth": "45.7% (inactive)"}, {"smiles": "COc1ccc(Cn2cc3c(c2-c2cc(OC)c(OC)c(OC)c2)CCc2c(CN4CCOCC4)noc2-3)cc1", "growth": "43.4% (inactive)"}, {"smiles": "CCNC(=O)N1CCc2cc(OC)c(OCCc3ccc(OC)cc3)cc2C1c1ccc([N+](=O)[O-])cc1C", "note": "(stereo unspecified)", "growth": "30.4% (inactive)"}, {"smiles": "COc1ccc([C@@H]2[C@@H](O)C(=O)N2c2cc(OC)c(OC)c(OC)c2)cc1F", "growth": "28.4% (inactive)"}, {"smiles": "Cc1ccc(-c2nnc(SCc3ccc(O)c4ncccc34)n2-c2ccccc2)cc1", "growth": "8.47% (active)"}, {"smiles": "COc1cc2oc(-c3cccc(C(=O)N[C@@H](CC(C)C)C(=O)OC(C)(C)C)c3)cc(=O)c2c(OC)c1OC", "growth": "69.7% (inactive)"}, {"smiles": "Cc1ccc(S(=O)(=O)N(CC[C@@H]2C[C@H]2c2cc3ccccc3o2)S(=O)(=O)c2ccc(C)cc2)cc1", "growth": "98.2% (inactive)"}, {"smiles": "Brc1ccccc1/C=N/Nc1nc(N/N=C/c2ccccc2Br)nc(N2CCOCC2)n1", "growth": "93.6% (inactive)"}, {"smiles": "CC1=NC2=NC(=O)/C(=C3/N=C(C)C=C(c4ccccc4)N3N)NN2C(c2ccccc2)=C1", "growth": "101% (inactive)"}, {"smiles": "CN(C)CCN(C)c1ccc2ncc(C#Cc3cncc(C(=O)Nc4ccc(CN5CCN(C)CC5)c(C(F)(F)F)c4)c3)n2n1", "growth": "47.2% (inactive)"}, {"smiles": "NC(N)=Nc1ccc(Oc2cccc(Nc3ccc(Br)c(C(F)(F)F)c3)c2)cn1", "growth": "1.96% (active)"}, {"smiles": "COc1cc(Cn2cc3c(c2)-c2onc(CN4CCOCC4)c2CC3)cc(OC)c1OC", "growth": "99.5% (inactive)"}, {"smiles": "Cc1cc(-c2ccc(Cl)cc2)n(Cc2nnc(SCC(=O)Nc3ccc(S(N)(=O)=O)cc3)n2-c2ccc([N+](=O)[O-])cc2)n1", "growth": "79.1% (inactive)"}, {"smiles": "COc1ccc(C(=O)CSc2nc3c(c(Nc4ccc(S(N)(=O)=O)cc4)n2)CCCC3)cc1", "growth": "89.9% (inactive)"}, {"smiles": "CCn1c(SCC(=O)Nc2cccc(C(=O)/C=C/c3cc(OC)c(OC)c(OC)c3)c2)nc2ccccc2c1=O", "growth": "41.7% (inactive)"}, {"smiles": "Nc1ncc(-c2ccc(NS(=O)(=O)c3ccc(Cl)c(Cl)c3)cc2)[nH]1", "growth": "95.7% (inactive)"}, {"smiles": "Cc1nn(-c2ccccc2)c2ncnc(N/N=C/c3ccccc3O)c12", "growth": "3.52% (active)"}, {"smiles": "COc1cc(-c2nnc(SCc3ccc(O)c4ncccc34)n2-c2ccccc2)cc(OC)c1OC", "growth": "4.84% (active)"}, {"smiles": "Oc1ccc(CSc2nnc(-c3ccc(Cl)cc3)n2-c2ccccc2)c2cccnc12", "growth": "30.5% (inactive)"}, {"smiles": "CCc1ccc(SC2c3ccc(N(CC)CC)cc3Oc3nc(N)c(C#N)c(N)c32)cc1", "note": "(stereo unspecified)", "growth": "-53.7% (active)"}, {"smiles": "CS(=O)(=O)Nc1cc(-c2ccc3ncc(C#N)c(NCc4ccccc4O)c3c2)cnc1Cl", "growth": "12.4% (inactive)"}, {"smiles": "NS(=O)(=O)c1ccc(Nc2cc(-c3ccccc3)nc(SCC(=O)c3ccccc3)n2)cc1", "growth": "105% (inactive)"}, {"smiles": "c1ccc(C(c2nc3ncncc3[nH]2)N2CSc3nc4ccccc4n3C2)cc1", "note": "(stereo unspecified)", "growth": "94.7% (inactive)"}, {"smiles": "COCCNc1ccc2ncc(C#Cc3cncc(C(=O)Nc4ccc(CN5CCN(C)CC5)c(C(F)(F)F)c4)c3)n2n1", "growth": "1.57% (active)"}, {"smiles": "O=c1c2ccccc2nc(COc2ccccc2)n1NS(=O)(=O)c1ccc(Cl)cc1", "growth": "92.8% (inactive)"}, {"smiles": "NC(N)=Nc1ccc(Oc2cccc(Nc3ccc(Cl)c(C(F)(F)F)c3)c2)cn1", "growth": "3.16% (active)"}, {"smiles": "O=C1CC(=O)N2CSCN(C(c3ccccc3)c3nc4ncncc4[nH]3)C2=N1", "note": "(stereo unspecified)", "growth": "99.8% (inactive)"}, {"smiles": "COc1cc(/C=N/NC(=O)c2cn(C3CC3)c3c(OC)c(N4CC5CCCNC5C4)c(F)cc3c2=O)ccc1O", "note": "(stereo unspecified)", "growth": "35.3% (inactive)"}, {"smiles": "C[C@H](CCC(=O)NCc1ccc(C(=O)Nc2ccccc2N)cc1)[C@H]1CC[C@H]2[C@@H]3[C@@H](O)C[C@@H]4C[C@H](O)CC[C@]4(C)[C@H]3CC[C@]12C", "growth": "92.9% (inactive)"}, {"smiles": "N#Cc1cn(Cc2ccc(Cl)cc2Cl)c(C(=O)c2ccc(Br)cc2)c1N", "growth": "99% (inactive)"}, {"smiles": "CCNC(=O)N1CCc2cc(OC)c(OCCc3ccc(OC)nc3)cc2C1c1ccc(OC)cc1C", "note": "(stereo unspecified)", "growth": "32.2% (inactive)"}, {"smiles": "C=CCn1c(-c2nc3ccc(C(=C(C#N)C#N)c4ccccc4)cc3[nH]2)cc2cc(Br)ccc21", "growth": "55.6% (inactive)"}, {"smiles": "Cc1ccc(S(=O)(=O)NCCNc2nc(Nc3ccc(N4CCN(C)CC4)cc3)nc3ccsc23)cc1", "growth": "106% (inactive)"}, {"smiles": "COc1cc2nc(Cl)nc(Nc3cccc(C4=Nc5c(N)nc(N)nc5NC(c5ccc(Cl)cc5)C4)c3)c2cc1OC", "note": "(stereo unspecified)", "growth": "102% (inactive)"}]}]}
